Data published in PubChem BioAssay (NCI).
The panel holds about 83,000 compounds, 20% with a hit somewhere; the sample as a whole holds those more often.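 Testing used 96-well plates and a 48-hour single-concentration exposure. Example: -40 means 40% of the starting cells died.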 Activity calls are given as the source filed them. How the source made its calls: active means growth percent below 10; inactive means the rest.

Tests used:
Assay in all cases: NCI-60 one-dose screen, 48 h (100 = growth as untreated, 0 = no growth, -100 = all killed)
Details in all cases: 10 µM unless noted
NCI-H23 lung = test system: NCI-H23 lung
NCI-H322M lung = test system: NCI-H322M lung
NCI-H460 lung = test system: NCI-H460 lung
HOP-92 NSCLC = test system: HOP-92 NSCLC
NCI-H522 lung = test system: NCI-H522 lung
A549/ATCC NSCLC = test system: A549/ATCC NSCLC
786-0 renal = test system: 786-0 renal
COLO 205 colon = test system: COLO 205 colon
DU-145 prostate = test system: DU-145 prostate
K-562 leukemia = test system: K-562 leukemia
MALME-3M melanoma = test system: MALME-3M melanoma
MDA-MB-231 breast = test system: MDA-MB-231 breast
SF-268 CNS = test system: SF-268 CNS
SF-295 CNS = test system: SF-295 CNS
SF-539 CNS = test system: SF-539 CNS
UACC-257 melanoma = test system: UACC-257 melanoma
M14 melanoma = test system: M14 melanoma
HCT-15 colon = test system: HCT-15 colon
RXF 393 renal = test system: RXF 393 renal

Measured: growth

N#CC(C#N)=Cc1c(-c2ccccc2)[nH]c2ccccc12
active: SF-539 CNS -11.7%
inactive: NCI-H23 lung 41% | NCI-H322M lung 61% | NCI-H460 lung 16.9% | HOP-92 NSCLC 45.1% | NCI-H522 lung 50.2% | A549/ATCC NSCLC 37.1% | 786-0 renal 40% | COLO 205 colon 20.4% | DU-145 prostate 15.7% | K-562 leukemia 12.7% | MALME-3M melanoma 81.3% | MDA-MB-231 breast 50.2% | SF-268 CNS 44.6% | SF-295 CNS 31.6% | UACC-257 melanoma 52.3% | M14 melanoma 27.7% | HCT-15 colon 35.3%

O=C(c1ccccc1)N(CCc1ccc(Cl)cc1)C(=S)N(C(=O)c1ccccc1)c1ccccc1
inactive: NCI-H23 lung 92.7% | NCI-H322M lung 111% | NCI-H460 lung 106% | HOP-92 NSCLC 71% | NCI-H522 lung 105% | A549/ATCC NSCLC 97.3% | 786-0 renal 97.6% | COLO 205 colon 150% | DU-145 prostate 83.9% | K-562 leukemia 58.3% | MDA-MB-231 breast 107% | SF-268 CNS 101% | SF-295 CNS 109% | SF-539 CNS 106% | UACC-257 melanoma 102% | M14 melanoma 113% | HCT-15 colon 93.8%

N#Cc1c(N)nc2c(c1N)C(c1ccc(F)cc1)c1ccc(N)cc1O2 (stereo unspecified)
inactive: NCI-H23 lung 117% | NCI-H322M lung 150% | NCI-H460 lung 110% | HOP-92 NSCLC 97.2% | NCI-H522 lung 86.4% | A549/ATCC NSCLC 101% | 786-0 renal 92.3% | COLO 205 colon 124% | DU-145 prostate 110% | K-562 leukemia 104% | MALME-3M melanoma 136% | MDA-MB-231 breast 118% | RXF 393 renal 92.3% | SF-268 CNS 105% | SF-295 CNS 83.1% | SF-539 CNS 103% | UACC-257 melanoma 102% | M14 melanoma 111% | HCT-15 colon 100%

CCOC(=O)c1c2c(c(C)n1Cc1ccc(OC)cc1)-c1oncc1CC2
inactive: NCI-H23 lung 87.7% | NCI-H322M lung 78.5% | NCI-H460 lung 99.1% | HOP-92 NSCLC 60.6% | NCI-H522 lung 99.3% | A549/ATCC NSCLC 84.8% | 786-0 renal 79.6% | COLO 205 colon 137% | DU-145 prostate 96% | K-562 leukemia 92% | MALME-3M melanoma 125% | MDA-MB-231 breast 115% | RXF 393 renal 88.1% | SF-268 CNS 81.5% | SF-295 CNS 91.3% | SF-539 CNS 79.5% | UACC-257 melanoma 106% | M14 melanoma 121% | HCT-15 colon 91.3%

O=C1/C(=C/c2ccc(O)cc2)COc2ccc(O)c(O)c21
active: NCI-H460 lung 8.73% | K-562 leukemia 4.59% | MALME-3M melanoma -6.72% | RXF 393 renal 9.98% | SF-539 CNS -13.7% | HCT-15 colon -29.3%
inactive: NCI-H23 lung 35.9% | NCI-H322M lung 79% | HOP-92 NSCLC 52.7% | A549/ATCC NSCLC 34.5% | 786-0 renal 25.4% | COLO 205 colon 91.8% | DU-145 prostate 17% | MDA-MB-231 breast 20.2% | SF-268 CNS 24.5% | SF-295 CNS 95.6% | UACC-257 melanoma 63.2% | M14 melanoma 64.7%

Cc1ccc2[nH]c(=O)cc(-n3nncc3Cn3c4ccccc4c4ccccc43)c2c1
inactive: NCI-H23 lung 94.1% | NCI-H322M lung 97.6% | NCI-H460 lung 102% | HOP-92 NSCLC 89.8% | NCI-H522 lung 93.9% | A549/ATCC NSCLC 98.9% | 786-0 renal 101% | COLO 205 colon 116% | DU-145 prostate 102% | MALME-3M melanoma 93.5% | MDA-MB-231 breast 97.6% | SF-268 CNS 86.4% | SF-295 CNS 98.9% | SF-539 CNS 94% | UACC-257 melanoma 97.5% | M14 melanoma 105% | HCT-15 colon 99%

Cc1ccc(Cn2c(N3CCC(C(=O)NCc4cccs4)CC3)nc3ccccc32)cc1
active: K-562 leukemia -42.9%
inactive: NCI-H23 lung 85.2% | NCI-H322M lung 114% | NCI-H460 lung 82.5% | HOP-92 NSCLC 73.9% | NCI-H522 lung 107% | A549/ATCC NSCLC 95% | 786-0 renal 89.1% | COLO 205 colon 96.9% | DU-145 prostate 72.8% | MALME-3M melanoma 63.6% | MDA-MB-231 breast 71.3% | RXF 393 renal 80.7% | SF-268 CNS 72.3% | SF-295 CNS 97% | SF-539 CNS 88% | UACC-257 melanoma 119% | M14 melanoma 31.5% | HCT-15 colon 87%

COC(=O)C1(C)CCC[C@]2(C)[C@H]3C[C@H]4C(C(C)C)=C[C@]3(CC[C@@H]12)[C@H]1[C@@H]4[C@@H](OCC#CCN2CCOCC2)CC[C@@H]1OCC#CCN1CCOCC1 (stereo partly specified)
inactive: NCI-H23 lung 82.6% | NCI-H322M lung 102% | NCI-H460 lung 94% | HOP-92 NSCLC 54.9% | NCI-H522 lung 74.4% | A549/ATCC NSCLC 66.8% | 786-0 renal 86.1% | COLO 205 colon 89.2% | DU-145 prostate 95.5% | K-562 leukemia 70.3% | MALME-3M melanoma 79.3% | MDA-MB-231 breast 77.2% | RXF 393 renal 91.9% | SF-268 CNS 83.7% | SF-295 CNS 93.9% | SF-539 CNS 86.2% | UACC-257 melanoma 83.8% | M14 melanoma 81.6% | HCT-15 colon 85.5%
